We go through four compounds from PubChem BioAssay.

Experiment [1] in a line: compounds binding Alexa647 anti-His antibody – biochemical, small-molecule microarray, 635 nm fluorescence, artefact control for SMM control protein annotation, primary screen (AID 1128).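 Note: score merges feature fluorescence with signal-to-noise for each printed compound spot.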 The conditions noted are these: higher = more signal.
In experiment [2] the test system is Human papillomavirus type 1a E7 protein (residues 1-88). The experiment can be described thus: HPV1a E7 small-molecule binders, primary screen, biochemical, small-molecule microarray, residues 1-88, 635 nm (AID 1129). The conditions noted are these: small-molecule microarray binding, fluorescence 635 nm; higher = more signal.
Experiment [3] deals with Focal adhesion kinase 1 (Homo sapiens) (UniProt Q05397). Put plainly: PTK2 protein binding on printed compound slides – biochemical, small-molecule microarray, 635/667 nm fluorescence, BSA, DTT, primary screen (AID 1130).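 Note: composite of spot emission at 667 nm and signal to noise over triplicate slides.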 As to conditions: 635 nm fluorescence, higher = more signal.
Chain of Focal adhesion kinase 1 (Homo sapiens) (Q05397 whole entry, looked up): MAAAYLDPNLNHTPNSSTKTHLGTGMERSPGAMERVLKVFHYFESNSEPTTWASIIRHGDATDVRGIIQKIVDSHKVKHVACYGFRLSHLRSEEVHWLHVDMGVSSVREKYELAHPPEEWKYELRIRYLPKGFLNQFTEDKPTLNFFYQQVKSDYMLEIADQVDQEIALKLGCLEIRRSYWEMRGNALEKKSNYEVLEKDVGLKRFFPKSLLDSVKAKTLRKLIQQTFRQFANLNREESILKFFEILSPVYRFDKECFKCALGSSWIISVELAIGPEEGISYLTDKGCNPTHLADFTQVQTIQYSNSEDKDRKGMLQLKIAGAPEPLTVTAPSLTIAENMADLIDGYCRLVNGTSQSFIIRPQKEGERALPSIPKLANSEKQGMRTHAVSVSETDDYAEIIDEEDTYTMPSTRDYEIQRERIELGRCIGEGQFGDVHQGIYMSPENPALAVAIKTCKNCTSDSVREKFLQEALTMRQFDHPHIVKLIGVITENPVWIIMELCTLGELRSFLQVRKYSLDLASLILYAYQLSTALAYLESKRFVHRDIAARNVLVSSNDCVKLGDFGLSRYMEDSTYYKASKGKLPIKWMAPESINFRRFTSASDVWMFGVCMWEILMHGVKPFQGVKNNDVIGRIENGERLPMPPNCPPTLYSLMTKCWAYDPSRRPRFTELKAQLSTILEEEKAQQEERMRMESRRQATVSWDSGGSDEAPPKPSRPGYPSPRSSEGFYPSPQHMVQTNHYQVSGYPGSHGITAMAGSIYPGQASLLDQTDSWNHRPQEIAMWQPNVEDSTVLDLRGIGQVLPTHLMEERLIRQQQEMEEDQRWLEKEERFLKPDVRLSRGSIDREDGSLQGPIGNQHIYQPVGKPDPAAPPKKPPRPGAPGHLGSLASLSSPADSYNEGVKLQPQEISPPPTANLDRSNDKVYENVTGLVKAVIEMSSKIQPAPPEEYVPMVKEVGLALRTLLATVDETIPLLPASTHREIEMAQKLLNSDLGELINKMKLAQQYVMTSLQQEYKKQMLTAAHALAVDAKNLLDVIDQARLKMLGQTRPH
The test system of experiment [4] is Fibrinogen (Alexa647-labelled). The experiment can be described thus: Alexa647-fibrinogen binding to printed small molecules – biochemical, small-molecule microarray, 635/667 nm fluorescence, artefact control for SMM control-protein annotation, profiling panel (AID 1131).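 Note: z-score merges 667 nm fluorescence with per-spot signal-to-noise over triplicate slides.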 The conditions noted are these: fibrinogen-A647 binding fluorescence, higher = more signal.

In experiment [5] the target is Follistatin (Homo sapiens) (UniProt P19883). Put plainly: FST protein binding to printed compounds – biochemical, small-molecule microarray, 635/667 nm fluorescence, primary screen (AID 1132). The conditions noted are these: 635 nm fluorescence, higher = more signal.
Chain of Follistatin (Homo sapiens) (P19883 whole entry, looked up): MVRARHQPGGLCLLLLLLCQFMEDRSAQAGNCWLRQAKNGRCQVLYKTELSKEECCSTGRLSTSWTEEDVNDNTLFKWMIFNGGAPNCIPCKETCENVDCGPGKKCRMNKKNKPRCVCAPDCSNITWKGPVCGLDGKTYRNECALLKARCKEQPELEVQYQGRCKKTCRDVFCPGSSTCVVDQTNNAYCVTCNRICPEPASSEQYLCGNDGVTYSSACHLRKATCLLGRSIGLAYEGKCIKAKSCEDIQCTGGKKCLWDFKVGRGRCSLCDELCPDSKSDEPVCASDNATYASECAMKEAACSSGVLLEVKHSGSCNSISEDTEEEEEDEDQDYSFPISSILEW
For experiment [6], the target named is Fibroblast growth factor 2 (Homo sapiens) (UniProt P09038). Put plainly: basic fibroblast growth factor binding to printed compounds – biochemical, small-molecule microarray, 635/667 nm fluorescence, primary screen (AID 1133). The conditions noted are these: FGF2, fluorescence 635/667, higher = more signal.
Chain of Fibroblast growth factor 2 (Homo sapiens) (P09038 whole entry, looked up): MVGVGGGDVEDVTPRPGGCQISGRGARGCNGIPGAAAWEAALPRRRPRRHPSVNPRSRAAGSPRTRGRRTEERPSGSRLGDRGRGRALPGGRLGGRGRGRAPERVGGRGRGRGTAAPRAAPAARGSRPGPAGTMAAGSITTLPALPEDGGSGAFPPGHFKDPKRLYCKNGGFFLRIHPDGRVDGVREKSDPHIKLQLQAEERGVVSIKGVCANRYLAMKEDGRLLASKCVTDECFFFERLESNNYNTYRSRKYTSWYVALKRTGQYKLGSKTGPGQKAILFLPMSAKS
Experiment [7] is described as follows: JC-1 mitochondrial potential readout, lung cancer cells – cell-based, A549, JC-1 fluorescence, basal, 24 h, 100 nL, profiling panel (AID 1138).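 Note: A549 lung adenocarcinoma cells under basal conditions with no added stimulus; test concentration not given here.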 The conditions noted are these: higher = more signal.
In another experiment the test system is Lefty1. The experiment can be described thus: Lefty1 protein binding to printed compounds – biochemical, small-molecule microarray, 635/667 nm fluorescence, primary screen (AID 1139). As to conditions: fluorescence 635/667, higher = more signal.
In experiment [8] the test system is wheat germ agglutinin (Triticum aestivum), Alexa647-labelled. Put plainly: Alexa647-WGA lectin binding to printed small molecules – biochemical, small-molecule microarray, 635/667 nm fluorescence, artefact control for SMM control-protein annotation, profiling panel (AID 1140).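 Note: score merges 667 nm feature emission with signal to noise over triplicate slides.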 As to conditions: WGA-A647 binding, 635 nm fluorescence, higher = more signal.
Experiment [9] addresses Luciferin 4-monooxygenase (Photinus pyralis) (UniProt P08659). Put plainly: inhibition of purified Photinus pyralis luciferase – biochemical, luminescence, purified enzyme, 2006 set, primary screen (AID 1141).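 Note: cell-free assay with purified firefly luciferase at 100 ng per well in PBS; test concentration not given here.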 The conditions noted are these: purified firefly luciferase, SteadyGlo luminescence, 30 min; higher = more signal, called active from +8 up or from −8 down.
Experiment [10] concerns Wnt5a (protein binding on small-molecule microarray). Put plainly: small molecules binding Wnt5a protein – biophysical, small-molecule microarray, 635/667 nm fluorescence, primary screen (AID 1142).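 Note: fluorescence read at 667 nm with signal to noise per printed feature.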 As to conditions: 635 nm fluorescence, higher = more signal.
Experiment [11] is described as follows: ATP-based viability of Huh7 replicon cells – cell-based, CellTiter-Glo luminescence, basal, 48 h, cytotoxicity control for HCV replication inhibitor project, primary screen (AID 1143).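 Note: Huh7 hepatoma cells carrying a hepatitis C replication reporter with no stimulus; test concentration not given here.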 The conditions noted are these: higher = more signal, called active from +8 up or from −8 down.
Experiment [12] is described as follows: Pseudomonas biofilm growth suppression – PAO1 strain, BacTiter-Glo luminescence, LB-PBS, primary screen (AID 1144). As to conditions: P. aeruginosa PAO1 biofilm, 12 h, higher = more signal.
Experiment [13] is described as follows: basal CRE-LacZ reporter activity in PC12 – cell-based, unstimulated, primary screen (AID 1145). As to conditions: no forskolin, luminescence, 4.5 h, higher = more signal, called active from +8 up or from −8 down.
Experiment [14] can be described thus: forskolin-driven CRE-LacZ activity in PC12 – cell-based, CRE-LacZ reporter, forskolin-stimulated, primary screen (AID 1146).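 Note: PC12 cells with 6xCRE LacZ reporter stimulated by forskolin 10 µM; beta-galactosidase reporter signal reflecting CREB driven transcription.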 The conditions noted are these: luminescence, 4.5 h, higher = more signal, called active from +8 up or from −8 down.
For experiment [15], the target named is Streptavidin (Streptomyces avidinii) (UniProt P22629). Put plainly: compounds binding control protein streptavidin – biophysical, small-molecule microarray, 635/667 nm fluorescence, artefact control for SMM compound annotation, primary screen (AID 1147).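 Note: signal reflects streptavidin binding to arrayed compounds as a control protein.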 As to conditions: higher = more signal.
Chain of Streptavidin (Streptomyces avidinii) (P22629 whole entry, looked up): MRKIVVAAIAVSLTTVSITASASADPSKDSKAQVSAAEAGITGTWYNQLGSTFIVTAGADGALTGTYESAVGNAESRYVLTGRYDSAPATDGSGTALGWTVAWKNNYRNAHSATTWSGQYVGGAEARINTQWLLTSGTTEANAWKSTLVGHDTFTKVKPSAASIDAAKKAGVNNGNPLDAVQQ
Experiment [16] can be described thus: probe aInhba binding on compound microarray – biochemical, small-molecule microarray, 635/667 nm fluorescence, primary screen (AID 1148).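 Note: score merges 667nm spot fluorescence with signal-to-noise for antibody binding to printed compounds.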 The conditions noted are these: higher = more signal.
Experiment [17] has as its target Torsin-1A (Homo sapiens) (UniProt O14656). Put plainly: TOR1A wild-type binding on microarray – cell lysate, small-molecule microarray, lysate, 635/667 nm, primary screen (AID 1149). The conditions noted are these: COS7 hTOR1A-WT lysate, 635 nm fluorescence, higher = more signal.
The target is the same in experiment [18]. The experiment can be described thus: torsin A mutant lysate binding on microarrays – cell lysate, small-molecule microarray, COS7 lysate, 635/667 nm fluorescence, primary screen (AID 1150).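 Note: score pools 667 nm emission and signal to noise measuring lysate protein binding.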 The conditions noted are these: COS7 hTOR1A mutant lysate, 635 nm fluorescence, higher = more signal.
Experiment [19] deals with Sonic hedgehog protein (Shh). Put plainly: Sonic hedgehog microarray binding compounds – biochemical, small-molecule microarray, 635/667 nm fluorescence, primary screen (AID 1151).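 Note: Shh protein binding to compounds spotted on small-molecule microarray slides; score combines spot fluorescence intensity with signal-to-noise across triplicate slides.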 The conditions noted are these: 635 nm fluorescence, higher = more signal.

Each structure is given as a SMILES string. Active and inactive are the calls of the source. Unless noted, the rule behind the calls is not given here.

Chain of Luciferin 4-monooxygenase (Photinus pyralis) (P08659 whole entry, looked up): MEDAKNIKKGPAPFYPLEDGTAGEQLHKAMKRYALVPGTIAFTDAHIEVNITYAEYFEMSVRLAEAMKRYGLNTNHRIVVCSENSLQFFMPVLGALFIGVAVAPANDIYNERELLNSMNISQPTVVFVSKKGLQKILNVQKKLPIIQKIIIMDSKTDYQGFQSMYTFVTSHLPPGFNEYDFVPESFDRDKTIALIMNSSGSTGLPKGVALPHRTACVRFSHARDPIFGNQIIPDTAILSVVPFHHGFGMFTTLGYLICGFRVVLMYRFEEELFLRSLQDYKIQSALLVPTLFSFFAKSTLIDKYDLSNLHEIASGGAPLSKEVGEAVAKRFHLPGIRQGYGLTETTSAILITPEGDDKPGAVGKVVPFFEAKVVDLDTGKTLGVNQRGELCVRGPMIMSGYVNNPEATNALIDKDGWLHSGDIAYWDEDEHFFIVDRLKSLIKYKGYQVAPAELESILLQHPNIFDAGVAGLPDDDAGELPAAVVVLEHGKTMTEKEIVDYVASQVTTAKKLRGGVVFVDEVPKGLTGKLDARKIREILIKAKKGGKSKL
Chain of Torsin-1A (Homo sapiens) (O14656 whole entry, looked up): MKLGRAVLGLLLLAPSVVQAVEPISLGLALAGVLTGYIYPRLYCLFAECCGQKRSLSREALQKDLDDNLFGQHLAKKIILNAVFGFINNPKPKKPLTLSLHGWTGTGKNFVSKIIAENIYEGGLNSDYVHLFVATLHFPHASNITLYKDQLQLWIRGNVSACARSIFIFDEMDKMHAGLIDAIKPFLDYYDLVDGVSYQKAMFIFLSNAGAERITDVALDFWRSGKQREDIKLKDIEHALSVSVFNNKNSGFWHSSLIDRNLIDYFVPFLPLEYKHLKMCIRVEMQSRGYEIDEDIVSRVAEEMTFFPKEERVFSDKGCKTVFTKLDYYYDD

Turning to `CCCC=C(CCC)[C@@H](NP(=O)(c1ccccc1)c1ccccc1)c1ccc(C(F)(F)F)cc1`, the composite z-score is 0.74 in [1]; 0.811 in experiment [2]; 0.666 in [3]; 0.47 in experiment [4]; -0.683 in [5]; -0.265 in experiment [6]. The composite z-score in the experiment on Lefty1 is 0.57; in [8] it was 0.255; in [10], 0.71; in experiment [15] it was 0.0838; in experiment [16] it was -0.0833; with Torsin-1A (Homo sapiens) [17] it was 0.316. In addition, the composite z-score was 0.0932 with Torsin-1A (Homo sapiens) [18] and -0.395 in [19]. The z-score in experiment [7] is 0.365; in experiment [9], 2.55 (inactive); in experiment [11], -0.407 (inactive); in experiment [12], 0.592 (inactive); in experiment [13], 0.0041 (inactive); in experiment [14], 0.0568 (inactive).

On to `CC(C)(C)OC(=O)CC[C@]1(C(=O)NCCN2CCOCC2)N=C(c2ccc(OCCCO)cc2)O[C@H]1c1ccccc1N=[N+]=[N-]`, for which the composite z-score in experiment [1] was 2.11; in experiment [2], 1.15; in [3], 0.782; in experiment [4], 1.04; in [5], 0.283; in experiment [6], -0.104. The composite z-score with Lefty1 is -0.595; in experiment [8] it was 1.33; in experiment [10] it was 0.191; in experiment [15], 0.615; in experiment [16], 0.367; with Torsin-1A (Homo sapiens) [17], 0.0272. Besides, the composite z-score is 1.28 in the experiment with Torsin-1A (Homo sapiens) [18] and -0.299 in [19]. The z-score in [7] was 0.669; in experiment [9], -10.8 (active); in experiment [11], -0.616 (inactive); in experiment [12] it was 0.145 (inactive); in experiment [13], 0.872 (inactive); in experiment [14] it was -0.55 (inactive).

In the case of `COC(=O)[C@@]1(Cc2ccccc2)[C@H]2c3cc(C(=O)N4CCCC4)n(C[C@H](O)CO)c3C[C@H]2CN1C(=O)c1ccccc1`, the composite z-score was 1.39 in experiment [1]; 0.926 in [2]; 1.62 in experiment [3]; -0.455 in experiment [4]; -0.326 in [5]; -0.978 in experiment [6]. Moreover, the composite z-score with Lefty1 was -0.554; in experiment [8] it was 1.18; in experiment [10], -0.303; in experiment [15], 1.29; in experiment [16], 0.163; with Torsin-1A (Homo sapiens) [17], 0.677. The composite z-score was determined as 1.4 in the experiment with Torsin-1A (Homo sapiens) [18] and 0.139 in experiment [19]. In addition, the z-score in [7] is 0.577; in experiment [9] it was 1.22 (inactive); in experiment [11], 0.0728 (inactive); in experiment [12] it was -0.367 (inactive); in [13] it was 0.39 (inactive); in experiment [14], 0.881 (inactive).

Consider `COc1ccc(C(O)C2C=CC3C(=O)N(C)C(=O)C3N2N2CCCCC2)cc1` (stereo not given), for which the composite z-score in experiment [1] was 2.56; in experiment [2], 1.23; in [3] it was 0.656; in [4] it was 0.96; in experiment [5], 0.299; in [6], -0.19. The composite z-score is -0.523 in the experiment on Lefty1; 1.29 in experiment [8]; 0.345 in experiment [10]; 1.54 in experiment [15]; 0.158 in experiment [16]; 0.718 with Torsin-1A (Homo sapiens) [17]. Besides, the composite z-score was 0.849 with Torsin-1A (Homo sapiens) [18] and -0.381 in experiment [19]. Besides, the z-score in experiment [7] is 0.406; in experiment [9], -1.08 (inactive); in experiment [11], 0.758 (inactive); in experiment [12] it was -0.3 (inactive); in [13] it was 0.639 (inactive); in [14] it was 0.104 (inactive).
